From ChEMBL document CHEMBL1961873, “Compounds: GSK PKIS; Assays: Nanosyn kinase panel” (2012) come the findings set out here.

In test [1] the target is Tyrosine-protein kinase CSK (Homo sapiens) (UniProt P41240). The settings on record: at 1 µM.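 Note: each value is an averaged inhibition reading.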
Test [2] addresses T1, Discoidin domain-containing receptor 2 (Homo sapiens) (UniProt Q16832).
T1 sequence (whole entry): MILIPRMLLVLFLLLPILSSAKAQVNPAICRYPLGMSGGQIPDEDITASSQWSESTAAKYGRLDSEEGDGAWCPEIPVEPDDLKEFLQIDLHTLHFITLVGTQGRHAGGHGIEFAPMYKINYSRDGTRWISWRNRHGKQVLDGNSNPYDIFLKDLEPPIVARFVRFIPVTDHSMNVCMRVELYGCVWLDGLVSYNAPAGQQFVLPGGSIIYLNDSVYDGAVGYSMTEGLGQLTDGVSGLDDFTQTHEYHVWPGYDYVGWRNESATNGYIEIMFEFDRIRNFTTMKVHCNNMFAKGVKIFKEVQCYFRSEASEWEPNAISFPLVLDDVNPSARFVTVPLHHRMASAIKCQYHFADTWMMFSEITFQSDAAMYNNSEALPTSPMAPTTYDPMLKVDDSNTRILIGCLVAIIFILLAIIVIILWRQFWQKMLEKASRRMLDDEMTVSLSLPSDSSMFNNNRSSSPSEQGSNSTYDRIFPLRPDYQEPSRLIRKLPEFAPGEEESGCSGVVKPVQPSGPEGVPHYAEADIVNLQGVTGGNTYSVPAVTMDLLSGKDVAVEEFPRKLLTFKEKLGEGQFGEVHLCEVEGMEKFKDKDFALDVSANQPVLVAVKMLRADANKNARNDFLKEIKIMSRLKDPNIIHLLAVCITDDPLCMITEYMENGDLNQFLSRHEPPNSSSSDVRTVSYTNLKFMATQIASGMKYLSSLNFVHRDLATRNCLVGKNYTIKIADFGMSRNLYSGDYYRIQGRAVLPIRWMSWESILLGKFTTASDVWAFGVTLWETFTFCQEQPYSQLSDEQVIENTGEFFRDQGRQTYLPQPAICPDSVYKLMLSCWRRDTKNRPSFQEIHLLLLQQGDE
Conditions: at 0.1 µM.

The target in test [3] is T1, Discoidin domain-containing receptor 2 (Homo sapiens). Conditions: at 1 µM.
Test [4] deals with Epidermal growth factor receptor (Homo sapiens) (UniProt P00533). The settings on record: at 0.1 µM.
Test [5] has the same target. The settings on record: at 1 µM.
The test system of test [6] is Epidermal growth factor receptor (Homo sapiens), P00533 [L858R]. Conditions: at 0.1 µM.
The test system is the same in test [7]. The settings on record: at 1 µM.
Test [8] concerns Epidermal growth factor receptor (Homo sapiens), P00533 [L861Q]. The settings on record: at 0.1 µM.
For test [9] the test system is unchanged. Conditions: at 1 µM.
For test [10], the system named is Epidermal growth factor receptor (Homo sapiens), P00533 [T790M]. The settings on record: at 0.1 µM.

The structures appear in SMILES notation.

Sequence of Epidermal growth factor receptor (Homo sapiens), P00533 [T790M] (P00533 whole entry T790M): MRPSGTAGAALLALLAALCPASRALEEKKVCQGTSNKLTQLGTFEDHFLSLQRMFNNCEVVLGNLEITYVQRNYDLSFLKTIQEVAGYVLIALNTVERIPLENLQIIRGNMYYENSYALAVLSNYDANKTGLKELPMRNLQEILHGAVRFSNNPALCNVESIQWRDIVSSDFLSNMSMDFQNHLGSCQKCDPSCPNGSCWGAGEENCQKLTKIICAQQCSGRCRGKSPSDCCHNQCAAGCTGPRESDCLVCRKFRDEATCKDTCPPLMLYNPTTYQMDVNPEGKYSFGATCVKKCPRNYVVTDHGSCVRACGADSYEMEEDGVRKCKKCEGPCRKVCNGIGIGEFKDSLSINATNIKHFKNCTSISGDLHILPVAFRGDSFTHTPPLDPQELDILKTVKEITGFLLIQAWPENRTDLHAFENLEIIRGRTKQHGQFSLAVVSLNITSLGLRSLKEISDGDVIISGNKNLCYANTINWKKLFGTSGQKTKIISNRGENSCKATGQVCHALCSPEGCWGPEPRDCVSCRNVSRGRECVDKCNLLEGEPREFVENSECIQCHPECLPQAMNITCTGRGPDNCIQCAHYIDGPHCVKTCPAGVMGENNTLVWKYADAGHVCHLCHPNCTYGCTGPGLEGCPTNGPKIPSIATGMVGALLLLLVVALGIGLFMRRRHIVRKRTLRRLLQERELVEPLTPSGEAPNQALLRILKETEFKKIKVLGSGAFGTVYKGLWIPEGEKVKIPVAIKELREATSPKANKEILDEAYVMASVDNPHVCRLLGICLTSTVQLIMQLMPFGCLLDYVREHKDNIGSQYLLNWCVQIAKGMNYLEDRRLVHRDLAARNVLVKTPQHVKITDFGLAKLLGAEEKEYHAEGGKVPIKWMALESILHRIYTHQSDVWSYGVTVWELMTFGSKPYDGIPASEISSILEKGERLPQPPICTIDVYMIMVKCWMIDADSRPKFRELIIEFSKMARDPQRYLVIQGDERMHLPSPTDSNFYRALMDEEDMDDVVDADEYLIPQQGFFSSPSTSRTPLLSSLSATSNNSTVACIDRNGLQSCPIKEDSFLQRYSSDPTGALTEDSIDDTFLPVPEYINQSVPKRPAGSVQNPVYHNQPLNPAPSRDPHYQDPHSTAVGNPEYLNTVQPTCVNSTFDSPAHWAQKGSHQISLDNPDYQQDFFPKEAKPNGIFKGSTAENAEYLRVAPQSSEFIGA
Sequence of Epidermal growth factor receptor (Homo sapiens), P00533 [L861Q] (P00533 whole entry L861Q): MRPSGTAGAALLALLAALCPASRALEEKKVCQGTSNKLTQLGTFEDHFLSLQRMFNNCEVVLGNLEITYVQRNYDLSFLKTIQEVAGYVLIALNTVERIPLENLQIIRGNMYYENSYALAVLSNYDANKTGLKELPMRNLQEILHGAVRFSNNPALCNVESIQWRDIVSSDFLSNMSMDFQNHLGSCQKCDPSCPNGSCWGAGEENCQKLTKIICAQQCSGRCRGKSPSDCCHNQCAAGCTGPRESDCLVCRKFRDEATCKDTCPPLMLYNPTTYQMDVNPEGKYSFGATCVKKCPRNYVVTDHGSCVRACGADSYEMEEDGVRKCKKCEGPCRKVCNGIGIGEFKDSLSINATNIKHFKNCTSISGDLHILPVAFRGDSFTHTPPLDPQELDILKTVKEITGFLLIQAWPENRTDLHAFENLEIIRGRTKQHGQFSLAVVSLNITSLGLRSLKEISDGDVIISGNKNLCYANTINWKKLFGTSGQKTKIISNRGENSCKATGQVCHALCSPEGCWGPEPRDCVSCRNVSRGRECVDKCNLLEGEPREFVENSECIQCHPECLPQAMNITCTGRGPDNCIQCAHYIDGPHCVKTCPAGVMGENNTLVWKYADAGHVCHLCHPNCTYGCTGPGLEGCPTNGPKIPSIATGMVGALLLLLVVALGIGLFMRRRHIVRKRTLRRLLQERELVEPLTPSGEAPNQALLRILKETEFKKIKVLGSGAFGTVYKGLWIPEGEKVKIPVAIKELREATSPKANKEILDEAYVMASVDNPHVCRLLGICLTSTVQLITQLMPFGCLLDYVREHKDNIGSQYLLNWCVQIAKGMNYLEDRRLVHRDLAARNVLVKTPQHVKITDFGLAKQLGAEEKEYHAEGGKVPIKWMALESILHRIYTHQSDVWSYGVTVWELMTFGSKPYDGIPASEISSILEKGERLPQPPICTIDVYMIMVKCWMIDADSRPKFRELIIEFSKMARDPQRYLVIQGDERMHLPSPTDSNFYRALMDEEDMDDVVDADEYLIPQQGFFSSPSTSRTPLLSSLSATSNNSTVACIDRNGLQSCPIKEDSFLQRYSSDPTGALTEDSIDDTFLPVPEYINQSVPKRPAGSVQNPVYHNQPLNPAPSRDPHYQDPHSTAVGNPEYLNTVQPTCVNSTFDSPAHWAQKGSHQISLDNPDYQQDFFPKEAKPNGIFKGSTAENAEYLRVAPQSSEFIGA
Sequence of Epidermal growth factor receptor (Homo sapiens), P00533 [L858R] (P00533 whole entry L858R): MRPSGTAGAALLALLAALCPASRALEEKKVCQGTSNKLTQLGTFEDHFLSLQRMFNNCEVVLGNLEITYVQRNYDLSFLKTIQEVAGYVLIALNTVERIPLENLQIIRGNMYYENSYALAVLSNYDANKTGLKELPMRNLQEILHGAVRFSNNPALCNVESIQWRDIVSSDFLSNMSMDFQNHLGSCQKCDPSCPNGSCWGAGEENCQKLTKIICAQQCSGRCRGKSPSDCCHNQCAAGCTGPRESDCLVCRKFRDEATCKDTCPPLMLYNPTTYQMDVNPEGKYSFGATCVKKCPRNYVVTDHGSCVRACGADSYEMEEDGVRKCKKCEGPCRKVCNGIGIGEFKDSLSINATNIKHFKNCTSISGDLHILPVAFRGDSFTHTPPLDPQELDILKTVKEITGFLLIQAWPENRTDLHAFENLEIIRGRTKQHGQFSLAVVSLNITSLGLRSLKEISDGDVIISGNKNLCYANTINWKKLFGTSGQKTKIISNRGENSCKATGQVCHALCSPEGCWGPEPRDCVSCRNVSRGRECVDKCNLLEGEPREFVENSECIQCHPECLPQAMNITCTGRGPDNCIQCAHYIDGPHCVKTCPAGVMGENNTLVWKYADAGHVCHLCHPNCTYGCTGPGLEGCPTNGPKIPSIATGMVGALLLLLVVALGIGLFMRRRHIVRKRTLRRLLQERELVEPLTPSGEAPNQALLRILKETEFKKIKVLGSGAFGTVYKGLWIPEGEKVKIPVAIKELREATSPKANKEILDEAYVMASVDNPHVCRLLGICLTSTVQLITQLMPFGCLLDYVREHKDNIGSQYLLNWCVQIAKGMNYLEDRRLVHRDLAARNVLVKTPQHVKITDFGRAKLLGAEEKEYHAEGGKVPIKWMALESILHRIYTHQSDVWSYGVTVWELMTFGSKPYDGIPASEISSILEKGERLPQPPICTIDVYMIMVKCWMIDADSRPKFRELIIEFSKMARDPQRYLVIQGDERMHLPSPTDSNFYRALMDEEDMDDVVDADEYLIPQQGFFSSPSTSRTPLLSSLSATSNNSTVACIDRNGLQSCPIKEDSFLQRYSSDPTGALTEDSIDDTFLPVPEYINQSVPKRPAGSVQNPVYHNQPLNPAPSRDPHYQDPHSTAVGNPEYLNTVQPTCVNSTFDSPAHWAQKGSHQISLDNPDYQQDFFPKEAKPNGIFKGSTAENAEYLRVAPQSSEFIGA
Sequence of Epidermal growth factor receptor (Homo sapiens) (P00533 whole entry): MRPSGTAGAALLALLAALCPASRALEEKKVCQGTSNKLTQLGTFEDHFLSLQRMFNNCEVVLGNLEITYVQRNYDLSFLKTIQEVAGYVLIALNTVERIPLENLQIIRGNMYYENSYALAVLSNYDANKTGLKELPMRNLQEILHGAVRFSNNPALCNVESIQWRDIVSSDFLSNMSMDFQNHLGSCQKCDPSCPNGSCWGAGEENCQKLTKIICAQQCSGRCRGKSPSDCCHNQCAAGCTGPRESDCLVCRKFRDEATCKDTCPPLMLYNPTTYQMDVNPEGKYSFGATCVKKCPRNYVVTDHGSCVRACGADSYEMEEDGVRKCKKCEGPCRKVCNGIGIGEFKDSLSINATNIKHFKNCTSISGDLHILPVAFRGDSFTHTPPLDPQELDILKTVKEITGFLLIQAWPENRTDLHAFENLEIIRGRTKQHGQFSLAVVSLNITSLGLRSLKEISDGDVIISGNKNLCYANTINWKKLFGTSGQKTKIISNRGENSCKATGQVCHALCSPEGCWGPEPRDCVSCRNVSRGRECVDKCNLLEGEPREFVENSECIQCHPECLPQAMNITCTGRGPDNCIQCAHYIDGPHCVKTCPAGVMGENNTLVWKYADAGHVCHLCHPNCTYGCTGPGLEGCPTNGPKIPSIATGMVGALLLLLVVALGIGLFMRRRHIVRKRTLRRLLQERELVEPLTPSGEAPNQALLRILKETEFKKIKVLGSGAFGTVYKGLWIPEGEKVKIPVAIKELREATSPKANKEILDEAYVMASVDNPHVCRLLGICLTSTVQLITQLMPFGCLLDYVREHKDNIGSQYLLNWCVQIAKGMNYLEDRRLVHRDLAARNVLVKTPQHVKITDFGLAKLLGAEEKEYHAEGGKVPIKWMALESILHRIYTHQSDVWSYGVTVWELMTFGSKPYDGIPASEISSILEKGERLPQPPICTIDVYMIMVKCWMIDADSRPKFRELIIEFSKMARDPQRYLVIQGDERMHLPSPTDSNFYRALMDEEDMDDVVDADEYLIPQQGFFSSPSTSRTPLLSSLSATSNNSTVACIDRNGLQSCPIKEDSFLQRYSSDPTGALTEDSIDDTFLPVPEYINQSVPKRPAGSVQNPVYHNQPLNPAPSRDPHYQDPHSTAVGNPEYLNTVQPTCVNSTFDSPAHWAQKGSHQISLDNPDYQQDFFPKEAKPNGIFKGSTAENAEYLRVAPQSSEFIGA

A word on the inhibition: it is the change of the read-out against control, counted positive when it falls. Regarding `CN1CCC(n2cnc(-c3ccc(F)cc3)c2-c2ccnc(Nc3ccccc3)n2)CC1`, the inhibition in [1] was 6.08%; in [2] it was -0.08%; in test [3] it was 0.85%; in test [4], 9.04%; in test [5], 46.6%; in test [6], 37%. Moreover, the inhibition was determined as 84.8% in test [7], 9.58% in [8], 51.3% in test [9] and 1.19% in [10].
Take `Nc1nc(-c2cccc(Cl)c2)c(-c2ccc3ncccc3n2)s1`: the inhibition in test [1] is 6.75%; in test [2], -0.28%; in [3] it was -6.1%; in test [4], 0.13%; in [5] it was 6.93%; in test [6], 0.4%. Moreover, the inhibition in test [7] is 15.8%; in test [8], 3.07%; in [9], 10.1%; in test [10], 3.5%.
Consider `CNC(=O)c1cncc(/C=C/c2ccccc2Cl)c1`, for which the inhibition is 6% in test [1]; -0.31% in [2]; 6.62% in [3]; 2.35% in test [4]; 6.18% in test [5]; 1.57% in test [6]. The inhibition was 10.9% in test [7], 1.06% in test [8], 7.25% in [9] and -0.23% in [10].
Turning to `COc1cc(Nc2nccc(Nc3ccc4c(C)n[nH]c4c3)n2)cc(OC)c1OC`, the inhibition was 67.9% in [1]; 9.87% in test [2]; 43.1% in test [3]; 8% in [4]; 22.2% in test [5]; 3.36% in test [6]. Besides, the inhibition in test [7] amounted to 29.9%; in test [8], 2.9%; in [9] it was 15.6%; in test [10], 1.4%.
Turning to `Fc1ccc(-c2cc(-c3c[nH]nc3-c3ccccn3)ccn2)cc1`, the inhibition was 6.45% in [1]; 1.07% in test [2]; 1.14% in [3]; 0.04% in test [4]; 1.67% in test [5]; 3.93% in [6]. For the same compound, the inhibition is 8.78% in [7], 4% in [8], 7.94% in test [9] and 3.06% in test [10].
Turning to `COc1cc2c(cc1Nc1nc(Nc3ccsc3C(N)=O)c3cc[nH]c3n1)N(C(=O)CN(C)C)CCC2(C)C`, the inhibition was determined as 0.65% in [1]; 4.88% in [2]; 1.72% in test [3]; 1.56% in [4]; 9.19% in test [5]; 5.69% in test [6]. In addition, the inhibition was 33.1% in test [7], 1.86% in test [8], 14.5% in [9] and 26.6% in test [10].
`CCN1CCC(CC(=O)Nc2n[nH]c3nnc(-c4cccc(F)c4F)cc23)CC1`: the inhibition in test [1] was 4.47%; in test [2], 1.59%; in [3], 1.68%; in test [4] it was -0.65%; in test [5] it was 2.31%; in test [6], -0.92%. For the same compound, the inhibition was 3.4% in test [7], 0.65% in [8], -0.91% in test [9] and -0.06% in test [10].
On to `Fc1cccc(COc2ccc(Nc3ncnc4sc(-c5ccco5)cc34)cc2Cl)c1`, for which the inhibition in [1] turned out to be 2.56%; in test [2], 3.86%; in test [3], 4.41%; in test [4], 71.9%; in [5] it was 81.9%; in test [6], 15.2%. The inhibition in [7] worked out at 54.8%; in test [8], 30.2%; in test [9] it was 51%; in test [10] it was 1.83%.
Take `Cc1ccc2c(-c3ccnc(Nc4ccccc4)n3)c(-c3ccc(F)cc3)nn2n1`: the inhibition came out at 14.5% in test [1]; 31.2% in test [2]; 83.3% in test [3]; 47.1% in test [4]; 78.4% in test [5]; 85.8% in test [6]. For the same compound, the inhibition in test [7] was determined as 97.4%; in test [8], 51.8%; in test [9] it was 87.8%; in [10] it was 8.63%.
Turning to `CCN(CC)S(=O)(=O)c1ccc(OC)c(Nc2ncc(-c3ccccc3)o2)c1`, the inhibition was found to be 5.35% in [1]; 7.09% in [2]; 17.5% in test [3]; 3.51% in [4]; 3.96% in test [5]; 4.33% in test [6]. The inhibition in test [7] came out at 11.6%; in [8], 3.42%; in test [9] it was 2.22%; in test [10], 1.36%.
For `c1ccc(COc2ccc(Nc3ncnc4ccc(-c5ccco5)cc34)cc2)cc1`, the inhibition was 1.89% in [1]; 0.26% in test [2]; 1.14% in test [3]; 64.3% in test [4]; 86.1% in [5]; 9.89% in test [6]. Also, the inhibition in [7] was 39.4%; in test [8], 22.1%; in [9] it was 36.1%; in test [10] it was 1.47%.
In the case of `CN(C)CCOc1ccc(-c2nc(-c3ccncc3)c(-c3ccc4c(c3)CC/C4=N\O)[nH]2)cc1`, the inhibition in test [1] was determined as 2.75%; in test [2], 1.41%; in test [3], 0.64%; in test [4], 2.89%; in [5], 2.4%; in [6], 5%. Further, the inhibition in test [7] came to 9.64%; in test [8], 2.57%; in test [9] it was 8.13%; in [10], 2.18%.
As to `CC(=O)Nc1cccc(C#Cc2cncnc2Nc2ccc(OCc3cccc(F)c3)c(Cl)c2)c1`, the inhibition in [1] is -1.85%; in [2], 4.51%; in test [3], 7.91%.
As to `CC(=O)NCc1cccc(C#Cc2cncnc2Nc2ccc(OCc3cccc(F)c3)c(Cl)c2)c1`, the inhibition was -2.55% in test [1]; 1.32% in test [2]; 1.46% in test [3]; 61.2% in test [4]; 75.8% in test [5]; 10.4% in [6]. In addition, the inhibition in [7] was 54.2%; in test [8], 24%; in test [9], 42.1%; in test [10], -1.44%.
In the case of `N#Cc1c(NC(=O)CN2CCOCC2)sc2c1CCCC2`, the inhibition in test [1] is 3.68%; in test [2] it was 2.2%; in [3], 2.97%; in [4], 0.55%; in test [5], -0.79%; in test [6], 3.01%. For the same compound, the inhibition was determined as 4.14% in test [7], 3.34% in test [8], 3.29% in test [9] and 3.11% in [10].
As to `COc1ccc(-c2oc3ncnc(N)c3c2-c2ccc(NC(=O)Nc3cc(C(F)(F)F)ccc3F)cc2)cc1`, the inhibition in [1] was 61%; in [2] it was 56.3%; in test [3], 87.3%; in [4] it was 2.43%; in test [5], 2.22%; in [6], 3.73%. Besides, the inhibition in test [7] amounted to 6.19%; in [8], 4.81%; in test [9], 7.85%; in [10] it was 1.19%.
Consider `CCCN1CCC(c2ccc(Nc3nc(Nc4cc(F)ccc4C(N)=O)c4cc[nH]c4n3)c(OC)c2)CC1`, for which the inhibition is 6.03% in [1]; 0.6% in test [2]; 3.39% in test [3]; 8.69% in [4]; 40.3% in test [5]; 5.44% in test [6]. Further, the inhibition in test [7] amounted to 46.4%; in test [8], 6.31%; in test [9] it was 28.4%; in test [10], 30.4%.
